Results filed as inconclusive are left out. Activity calls are given as the source filed them. Unless noted, the call rests on the fitted dose curve; in most records, active means well fitted curve in the direction sought with a large enough effect in the repeat runs; inconclusive means weak or mixed curves; inactive means no such curve, though single readings can be large; an effect the other way counts as inactive or inconclusive.
Key:
[1] = A CellTox Green Cytotoxicity Assay to monitor cytotoxicity in HepG2 cells - 0 hour (AID 1224882); further: nearly all actives have a fitted effect of over 35% in size
In short: (§1)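 HepG2, 600 cells/well premixed w/ CellTox Green; 5 h settle, 37 C/5% CO2; pintool cpd add (DMSO); 37 C, 40 h; fluorescence read at 0, 8, 16, 24, 32, 40 h.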

[2] = A CellTox Green Cytotoxicity Assay to monitor cytotoxicity in HepG2 cells - 32 hour (AID 1224883); further: nearly all actives have a fitted effect of over 50% in size
In short: as §1

[3] = A CellTox Green Cytotoxicity Assay to monitor cytotoxicity in HEK293 cells - 8 hour (AID 1224884); further: nearly all actives have a fitted effect of over 35% in size
In short: (§2)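 Read-out: fluorescence of a cell-impermeant cyanine dye staining DNA of dead cells, proportional to cytotoxicity. HEK293, 600 cells/well with reagent, compound (23 nL DMSO) added after 5 h; reads at 0, 8, 16, 24, 32, 40 h.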

[4] = qHTS RealTime-Glo MT Cell Viability Assay in HepG2 cells - 16 hour (AID 1224885); further: nearly all actives have a fitted effect of over 50% in size
In short: (§3)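 Viability was tracked continuously by NanoLuc luminescence from prosubstrate reduced by living HepG2 cells, at successive time points over 40 h of compound exposure. Cells with reagent were preincubated 5 h at 37 °C before compound addition.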

[5] = qHTS RealTime-Glo MT Cell Viability Assay in HEK293 cells - 24 hour (AID 1224886); further: top concentration of the series differs between compounds; nearly all actives have a fitted effect of over 50% in size
In short: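 Viability tracked continuously by luminescence as live cells reduce a prosubstrate for NanoLuc; HEK293 cells preincubated 5 h, compound-treated at 37 C, and read at 0, 8, 16, 24, 32 and 40 h.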

[6] = qHTS RealTime-Glo MT Cell Viability Assay in HEK293 cells - 8 hour (AID 1224887); further: top concentration of the series differs between compounds; nearly all actives have a fitted effect of over 50% in size
In short: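 Luminescence readout at each listed time point; HEK293, 600 cells/well, RealTime-Glo MT reagent added with cells; compounds pinned (23 nL in DMSO) after 5 h at 37 C; continuous culture at 37 C.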

[7] = A CellTox Green Cytotoxicity Assay to monitor cytotoxicity in HEK293 cells - 16 hour (AID 1224888); further: nearly all actives have a fitted effect of over 35% in size
In short: as §2

[8] = A CellTox Green Cytotoxicity Assay to monitor cytotoxicity in HepG2 cells - 8 hour (AID 1224890); further: nearly all actives have a fitted effect of over 45% in size
In short: as §1

[9] = qHTS assay to identify small molecule antagonists of the estrogen receptor alpha (ER-alpha) signaling pathway using the BG1 cell line in the presence of 0.1 nM 17-beta-estradiol - cell viability counter screen (AID 1259241); further: nearly all actives have a fitted effect of over 40% in size
In short: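 Following 5 days in phenol red-free medium with charcoal-stripped serum, VM7Luc4E2 cells received test compounds alongside 0.1 nM 17beta-estradiol (final) at 37C for 22 hr. Live cells were then quantified via protease-substrate fluorescence.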

[10] = qHTS assay to identify small molecule antagonists of the androgen receptor (AR) signaling pathway using the MDA cell line in the presence of 0.5 nM R1881 - cell viability counter screen (AID 1259242); further: nearly all actives have a fitted effect of over 45% in size
In short: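 Live-cell protease fluorescence, CellTiter-Fluor, 30 min at 37C. Cells: MDA-kb2, 3,000/well, preincubated 5 hr. Compounds plus 0.5 nM R1881 final, 16 hr, 37C, 0% CO2.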

[11] = qHTS assay to identify small molecule HDAC inhibitors (AID 1259364);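 further: wild-type HCT-116 cells with endogenous class I/II HDAC activity; top concentration of the series differs between compounds; nearly all actives have a fitted effect of over 45% in size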
In short: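 HCT-116 (wild type), 1,500 cells/well, overnight; compound 2 hr 37C 5% CO2; HDAC-Glo I/II reagent 30 min RT; luminescence readout.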

[12] = qHTS assay to identify small molecule HDAC inhibitors - cell viability counter screen (AID 1259365)
In short: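 HCT-116 wild-type, overnight attachment; 2hr drug exposure, 37C; CellTiter-Glo luminescent ATP readout after 30min RT.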

[13] = qHTS assay to identify small molecule agonists of the sonic hedgehog signaling (Shh) pathway - cell viability counter screen (AID 1259366); further: nearly all actives have a fitted effect of over 50% in size
In short: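 Compounds in DMSO were pin-transferred onto 3T3 Gli1-Luc cells that had settled 4hr; plates then stood 24hr at 37C and 5% CO2. One hour before the end, CellTiter-Fluor was added and fluorescence recorded.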

[14] = qHTS assay to identify small molecule antagonists of the sonic hedgehog signaling (Shh) pathway - cell viability counter screen (AID 1259367); further: nearly all actives have a fitted effect of over 55% in size
In short: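 CellTiter-Fluor signal in conditioned medium-stimulated 3T3 Gli1-Luc cells, 23 hr compound exposure, 37C.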

[15] = qHTS assay to identify small molecule agonists of the sonic hedgehog signaling (Shh) pathway (AID 1259368; calls by dose curve;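 further: NIH/3T3-derived 3T3Gli1-Luc cells carrying a stable Gli1-driven firefly luciferase reporter; series mostly up to about 92 µM; nearly all actives have a fitted effect of over 15% in size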)
In short: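 Read-out: firefly luciferase luminescence from a Gli1 response element reporter stably integrated in NIH/3T3-derived 3T3Gli1-Luc cells, measured 30 min at room temperature after reagent addition. Compound exposure lasted 24 hr at 37 C, 5% CO2.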

[16] = qHTS assay to identify small molecule antagonists of the sonic hedgehog signaling (Shh) pathway (AID 1259369; calls by dose curve; further: nearly all actives have a fitted effect of over 45% in size)
In short: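 Luminescence readout: firefly Luc under Gli1 response element in 3T3Gli1-Luc cells (NIH/3T3 clone). Antagonist mode, stimulation by conditioned medium; compound exposure 24hr at 37 C, 5% CO2.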

[17] = molecular target: Estrogen receptor (Homo sapiens) (UniProt P03372); experiment: qHTS assay to identify small molecule antagonists of the estrogen receptor alpha (ER-alpha) signaling pathway using the BG1 cell line in the presence of 0.1 nM 17-beta-estradiol (AID 1259244); further: nearly all actives have a fitted effect of over 50% in size
Sequence of Estrogen receptor (Homo sapiens) (P03372 whole entry, looked up): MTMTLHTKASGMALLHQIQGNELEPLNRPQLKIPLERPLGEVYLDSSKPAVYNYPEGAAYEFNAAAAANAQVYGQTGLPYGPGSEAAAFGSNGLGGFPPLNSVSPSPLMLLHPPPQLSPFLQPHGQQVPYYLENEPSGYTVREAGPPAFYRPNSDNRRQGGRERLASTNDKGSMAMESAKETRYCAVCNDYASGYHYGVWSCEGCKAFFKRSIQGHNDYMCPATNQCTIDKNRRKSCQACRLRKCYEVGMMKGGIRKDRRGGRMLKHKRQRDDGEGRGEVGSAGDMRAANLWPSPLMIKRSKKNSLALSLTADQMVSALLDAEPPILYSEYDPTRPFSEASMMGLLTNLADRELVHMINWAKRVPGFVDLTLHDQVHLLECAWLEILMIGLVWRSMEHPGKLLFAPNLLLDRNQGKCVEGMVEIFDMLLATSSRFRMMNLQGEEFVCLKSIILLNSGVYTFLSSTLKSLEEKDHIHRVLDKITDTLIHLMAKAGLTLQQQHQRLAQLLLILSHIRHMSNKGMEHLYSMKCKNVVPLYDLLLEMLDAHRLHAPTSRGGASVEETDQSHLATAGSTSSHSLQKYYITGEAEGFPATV
In short: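 Luminescence after ONE-Glo (30 min, room temperature) measured ERE-luciferase activity in VM7Luc4E2 cells treated 22 h with compound and 0.1 nM final 17beta-estradiol as stimulator.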

[18] = qHTS assay to identify small molecule phospholipidosis (PLD) inducers (AID 1259344; active means well fitted curve in the direction sought with a large enough effect; an effect the other way counts as inactive or inconclusive)
In short: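 Accumulated phospholipid, stained red by LipidTOX during 24 h compound treatment of HepG2 cells at 37 C, is quantified from images as pit number and intensity, normalised per cell using Hoechst-stained nuclei.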

[19] = qHTS RealTime-Glo MT Cell Viability Assay in HepG2 cells - 0 hour (AID 1224889); further: nearly all actives have a fitted effect of over 50% in size
In short: as §3

[20] = molecular target: Androgen receptor (Homo sapiens) (UniProt P10275); experiment: qHTS assay to identify small molecule antagonists of the androgen receptor (AR) signaling pathway using the MDA cell line in the presence of 0.5 nM R1881 (AID 1259243); further: nearly all actives have a fitted effect of over 50% in size
Sequence of Androgen receptor (Homo sapiens) (P10275 whole entry, looked up): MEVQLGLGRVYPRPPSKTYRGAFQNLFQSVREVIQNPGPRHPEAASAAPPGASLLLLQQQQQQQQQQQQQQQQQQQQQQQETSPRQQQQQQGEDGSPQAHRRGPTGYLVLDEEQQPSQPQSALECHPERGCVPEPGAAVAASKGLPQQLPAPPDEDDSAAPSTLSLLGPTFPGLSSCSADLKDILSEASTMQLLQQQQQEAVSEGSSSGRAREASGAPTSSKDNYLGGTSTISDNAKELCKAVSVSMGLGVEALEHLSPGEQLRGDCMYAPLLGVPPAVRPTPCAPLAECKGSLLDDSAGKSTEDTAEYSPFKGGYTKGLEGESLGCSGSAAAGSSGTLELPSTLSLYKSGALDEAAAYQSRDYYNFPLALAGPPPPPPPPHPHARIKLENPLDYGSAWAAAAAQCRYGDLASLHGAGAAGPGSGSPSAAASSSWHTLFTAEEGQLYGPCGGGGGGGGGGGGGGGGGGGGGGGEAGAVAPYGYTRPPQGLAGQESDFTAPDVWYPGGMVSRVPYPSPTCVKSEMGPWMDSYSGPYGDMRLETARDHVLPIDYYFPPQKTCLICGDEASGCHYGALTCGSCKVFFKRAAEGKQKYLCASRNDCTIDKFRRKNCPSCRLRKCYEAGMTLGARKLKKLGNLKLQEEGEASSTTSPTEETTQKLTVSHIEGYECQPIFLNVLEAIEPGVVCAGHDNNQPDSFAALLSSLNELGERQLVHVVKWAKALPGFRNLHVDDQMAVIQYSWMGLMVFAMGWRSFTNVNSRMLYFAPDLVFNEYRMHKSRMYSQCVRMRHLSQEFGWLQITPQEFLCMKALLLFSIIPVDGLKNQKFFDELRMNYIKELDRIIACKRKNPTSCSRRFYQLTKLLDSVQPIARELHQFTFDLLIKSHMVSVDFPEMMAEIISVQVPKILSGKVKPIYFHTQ
In short: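 MDA-kb2, MMTV-luc (AR/GR elements); 3,000 cells/well; cpd + 0.5 nM R1881 final; 16 hr 37C, 0% CO2; ONE-Glo 30 min RT; luminescence.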
On the % scale 0 is the no-effect control and ±100 the full control effect.

CC(C)(CCC(=O)O)C(=O)O
inactive: Potency [1] | Potency [2] | outcome [3] | outcome [4] | Potency [5] | Potency [6] | outcome [7] | outcome [8] | outcome [9] | outcome [10] | Potency [11] | outcome [12] | Potency [13] | Potency [14] | outcome [15] | Potency [16]

c1ccc(Cc2ccccc2)cc1
inactive: Potency [1] | Potency [2] | outcome [3] | outcome [4] | Potency [5] | Potency [6] | outcome [7] | outcome [8] | outcome [9] | outcome [10] | outcome [17] | Potency [11] | outcome [12] | Potency [13] | Potency [14] | outcome [15] | Potency [16]

CCC(C)(CN(C)C)OC(=O)c1ccccc1 (configuration not stated)
inactive: Potency [1] | Potency [2] | outcome [3] | outcome [4] | Potency [5] | Potency [6] | outcome [7] | outcome [8] | outcome [9] | outcome [10] | outcome [18] | outcome [12] | Potency [13] | Potency [14] | outcome [15] | Potency [16]

CCOc1ccc2nc(S(N)(=O)=O)sc2c1
inactive: Potency [1] | Potency [2] | outcome [3] | outcome [4] | Potency [5] | Potency [6] | outcome [7] | outcome [8] | outcome [9] | outcome [10] | outcome [17] | outcome [18] | Potency [11] | outcome [12] | Potency [13] | Potency [14] | outcome [15] | Potency [16]

CCCCCC(C)N (configuration not stated)
inactive: Potency [1] | Potency [2] | outcome [3] | Potency [5] | Potency [6] | outcome [7] | Potency [19] | outcome [8] | outcome [9] | outcome [10] | Potency [20] | outcome [18] | Potency [11] | outcome [12] | Potency [13] | Potency [14] | outcome [15] | Potency [16]

Cc1cc(C)c(N=Nc2c(O)c(S(=O)(=O)O)cc3cc(S(=O)(=O)O)ccc23)cc1C
inactive: cytotoxicity [1] 2.93% [at 6.97 µM] | cytotoxicity increase [2] -2.71% [at 6.97 µM] | cytotoxicity increase [3] 0% [at 6.97 µM] | activity change, negative = cytotoxic [4] 0.476% [at 6.97 µM] | activity change [7] 15.4% [at 6.97 µM] | activity change, negative = cytotoxicity [19] 4.39% [at 6.97 µM] | cytotoxicity increase [8] 3.92% [at 6.97 µM] | activity change, negative = cytotoxicity [9] -12.4% [at 8.39 µM] | viability change, negative = cytotoxic [10] -3.59% [at 8.39 µM] | activity change, negative = inhibition [17] -1.05% [at 8.39 µM] | activity change, negative = inhibition [11] -2.59% [at 8.39 µM] | activity change, negative = cytotoxicity [12] -2.91% [at 8.39 µM] | viability change, negative = cytotoxic [13] -2.37% [at 8.39 µM] | viability change, negative = cytotoxic [14] -9.99% [at 8.39 µM] | activity change [15] -1.73% [at 8.39 µM] | activity change, negative = inhibition [16] 9.78% [at 8.39 µM]

CC1=CC(=O)[C@H]2C[C@@H]1C2(C)C
inactive: Potency [1] | Potency [2] | outcome [3] | outcome [4] | Potency [5] | Potency [6] | outcome [7] | outcome [8] | outcome [9] | outcome [10] | Potency [11] | outcome [12] | Potency [13] | Potency [14] | outcome [15] | Potency [16]

CC(=O)C1CCCCC1=O (configuration not stated)
inactive: Potency [1] | Potency [2] | outcome [3] | outcome [4] | Potency [5] | Potency [6] | outcome [7] | outcome [8] | outcome [9] | outcome [10] | Potency [11] | outcome [12] | Potency [13] | Potency [14] | outcome [15]
